# From PubChem BioAssay
# Hits are enriched below; roughly 4.3% of the tested compounds scored in any of these assays.
# FGF22 binding = shifts melting point of recombinant human FGF22. Q9HCT0. recombinant FGF22 thermal shift, SYPRO orange fluorescence; percent of sucrose octasulfate shift, DMSO zero. activity (Tm shift, normalised), % at 9.99 µM. 340,000 compounds, 1.5% hits. AID 651658;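 active = mean Tm shift, scaled 0 neutral to 100 positive control, at about 1.3% or above, every replicate too, limit read from the data; inconclusive = no clear call, values can overlap the other calls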
# Target sequence (Q9HCT0 whole entry, looked up): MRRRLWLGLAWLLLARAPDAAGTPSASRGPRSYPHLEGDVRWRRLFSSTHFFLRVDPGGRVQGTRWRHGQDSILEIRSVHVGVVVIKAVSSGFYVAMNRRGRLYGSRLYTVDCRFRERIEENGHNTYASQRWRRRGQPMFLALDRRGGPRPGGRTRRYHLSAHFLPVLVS
# SMARCA2 act = activators of SMARCA2 function. 370,000 compounds, 1% hits. MG213 cells, MMTV-luciferase reporter, dexamethasone, overnight. activation, % at 9.1 µM; in the data active = activation above about 7.8%;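 also: 0% = vehicle wells and 100% = reference activator wells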
# AF4-AF9 inh = blocks AF4 peptide binding to human AF9 | P42568 | AlphaScreen, biotin-AF4 peptide binding to FLAG-AF9 | inhibition, % at 10 µM | 350,000 compounds, 0.47% hits | AID 651704;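 active = every replicate reaching a set inhibition limit, whatever the replicate mean, cut at about 25% in these data; inconclusive = mean inhibition reaches that limit but some replicates miss it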;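 also: 0% = plate neutral control median and 100% = total signal loss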
# esBAF inh = blocks esBAF chromatin remodeling in mouse ES cells; reporter increase, % at 12.5 µM; 350,000 compounds, 2% hits; AID 602393; Bmi1-luciferase knock-in reporter, 24 h; 100% = twice the neutral-well signal; in the data active = activation above about 40%; inconclusive = no clear call, values can overlap the other calls;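 also: 0% = median of the plate's neutral control wells and 100% = double that signal; a rise in the Bmi1 reporter signal indicates esBAF inhibition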
# Wnt bcat act = activates Wnt/beta-catenin signaling in a reporter cell assay; activator, plate reader; activation, % at 9.35 µM; 300,000 compounds, 1.2% hits; AID 743398; in the data active = activation above about 30%, passing the limit was not always enough; inconclusive = no clear call, values can overlap the other calls;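 also: 0% = neutral control wells and 100% = positive control wells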
# MITF TRPM1 HTS = increases MITF-driven TRPM1 promoter luciferase signal; AID 588334; SK-MEL-5 TRPM1-promoter luciferase, 24 h; % of positive control, neutral wells = 0; 300,000 compounds, 0.75% hits; activation, % at 12.5 µM;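 active = mean activation of at least 80% with every replicate also reaching 80%; inconclusive = mean reaches 80% but some replicate falls short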;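 also: 0% = neutral control wells and 100% = parthenolide positive control wells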
# SMARCA2 act conf = confirmation of SMARCA2 (BRM) function activators | activation, % at 9.1 µM | AID 652260 | MG213 cells, MMTV-luciferase with dexamethasone, luminescence, overnight; MG213 cells expressing E1A, Rb sequestered; DMSO wells 0%, reference activator 100% | 3,500 compounds, 30% hits | shares compounds with SMARCA2 act;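 active = activation above its plate's cutoff, the mean activation of tested wells plus 3 SD, cut at about 7.9% in these data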
# VP16 Luc act = GAL4-VP16 reporter activation counter-screen; shares compounds with SMARCA2 act; HEK293 GAL4-VP16 pG5luc reporter, luciferase luminescence; scaled: DMSO wells 0%, SAHA wells 100%; activation, % at 9.1 µM; 3,500 compounds, 41% hits; AID 686939;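 active = activation above the solvent-only control well mean plus 3 SD, averaged across control plates, cut at about 5.2% in these data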
# Starred values were filed as active, the others as inactive; ? = inconclusive; · = no result shown.
SMILES,FGF22 binding,SMARCA2 act,AF4-AF9 inh,esBAF inh,Wnt bcat act,MITF TRPM1 HTS,SMARCA2 act conf,VP16 Luc act
Cc1cc(C(=O)COC(=O)c2cccnc2Cl)c(C)n1C,0,0,2,-50,15,19,·,·
COc1ccc(C(=O)Nc2cccc(C)c2)cc1,·,9.6*,·,14,58*,·,13*,8.4*
COc1ccc(C(=O)C=Cc2ccc3c(c2)OCO3)cc1OC,0,10*,1,·,7,·,12*,0
O=C(CCNS(=O)(=O)c1ccc2[nH]c(=O)oc2c1)Nc1ccccc1,·,·,·,-9,-1,11,·,·
COc1ccc(NC(=O)N(C)C[C@@H]2Oc3ncc(C#C[C@H](C)O)cc3C(=O)N([C@@H](C)CO)C[C@@H]2C)cc1,0,·,-3,-2,·,·,·,·
CCCNC(=O)C[C@@H]1CC[C@H]2[C@@H](COc3ccc(NC(=O)CCC)cc3C(=O)N2C)O1,0,·,-1,1,·,·,·,·
COc1ccc(CNC(=O)c2ccc(C(C)C)cc2)cc1,0,11*,-1,·,14,104*,7,17*
CC1=Nn2c(nc3sc4c(c3c2=O)CCCC4)SC1,·,10*,·,·,21,55,0,1
CN(C)CC(=O)Nc1ccc2c(c1)[C@H]1C[C@@H](CC(=O)NCCc3ccccc3)O[C@@H](CO)[C@H]1O2,0,·,-1,1,·,·,·,·
COc1cc(/C=C(\C#N)c2nc3ccccc3[nH]2)cc(OC)c1O,1,8.2*,2,·,2,17,5,5.7*
Cc1ccnc(NC(=O)c2ccc(S(=O)(=O)N3CCCCC3)cc2)c1,0,-1,3,19,2,16,·,·
O=C(CNC(=O)c1ccc(Cl)cc1Cl)NCCCn1ccnc1,·,2,·,·,·,22,·,·
C[C@@H]1CN([C@@H](C)CO)C(=O)c2cc(C#CCN(C)C)cnc2O[C@@H]1CN(C)Cc1ccc2c(c1)OCO2,0,·,0,1,·,·,·,·
CCOc1ccc(NC(=O)c2cnsn2)cc1,·,8.1*,·,-47,6,14,14*,5
C[C@H]1CN([C@@H](C)CO)C(=O)c2cc(NC(=O)c3ccncc3)ccc2O[C@H]1CN(C)Cc1ccc2c(c1)OCO2,·,·,·,1,·,·,·,·
COc1cc(/C=C/c2ccc3c(Br)cc(Br)c(O)c3n2)ccc1O,0,8.7*,0,6,-10,-21,-16,7.9*
CC(=O)c1ccc(NC(=O)c2cccs2)cc1,0,12*,5,32,15,58,10*,10*
O=C(CCCc1nc2ccccc2s1)Nc1ccccc1,0,4,-1,-10,2,-12,·,·
COc1ccc2c3c([nH]c2c1)[C@@H](CO)N(Cc1ccccc1OC)CC31CN(C(C)=O)C1,·,·,-8,·,·,·,·,·
O=C(O)CC(NC(=O)C12CC3CC(CC(C3)C1)C2)c1ccc(Cl)cc1 (stereo not drawn),1,-3,-1,-1,-2,3,·,·
Nc1ccc2c(c1Cl)C(=O)c1ccc(N)c(Cl)c1C2=O,0,10*,1,41,24,12,23*,5.2*
COc1ccc(NC(=O)c2cc([N+](=O)[O-])ccc2NC(=O)CNCc2ccccn2)c(OC)c1,0,13*,6,17,1,-17,4,1
COc1ccc(C2CC(c3ccc(C)o3)=NN2C(C)=O)cc1 (stereo not drawn),0,2,3,·,11,63,·,·
O=C(CCN1C(=O)/C(=C\c2ccccc2)SC1=S)NNC(=O)c1ccncc1,0,9.7*,0,·,0,·,-5,0
CCCNC(=O)N1[C@H](CO)[C@@H](c2ccccc2)C12CN(C(=O)c1cccnc1)C2,0,·,-11,·,·,·,·,·
SMILES,FGF22 binding,SMARCA2 act,AF4-AF9 inh,esBAF inh,Wnt bcat act,MITF TRPM1 HTS,SMARCA2 act conf,VP16 Luc act
CC(=O)Oc1ccc(C(=O)Cc2ccc3ccccc3n2)c(O)c1C,0,3,-3,·,-4,54,·,·
Cc1ccc(-n2c(C)c(C)c3c(NCCCO)ncnc32)cc1,0,10*,8,59*,10,73,12*,8.6*
COc1cc(/C=C/c2ccc3cccc(O)c3n2)cc(Cl)c1OC,0,12*,2,-4,47*,-15,-6,34*
O=C(Nc1ccc2c(c1)[C@H]1C[C@@H](CC(=O)N3CCc4ccccc4C3)O[C@@H](CO)[C@H]1O2)C1CCC1,0,·,1,1,·,·,·,·
Cc1ccc(-n2ncc3c(NCc4ccccc4)ncnc32)cc1,·,6,·,36,·,47,·,·
O=C(N[C@@H]1C=C[C@@H](CC(=O)N2CCCCC2)O[C@H]1CO)c1cccc(F)c1,0,·,0,-7,·,·,·,·
O=C(Nc1ccc(CN2CCOCC2)cc1)c1cccs1,·,8.5*,·,14,·,71,6,5
Cn1cccc1/C=C1\SC(=Nc2cccc(O)c2)NC1=O,0,9.9*,25*,?,29,62,10*,11*
Cc1ccc(C(=O)CCC(=O)OCC(=O)NNC(=O)c2ccc([N+](=O)[O-])cc2)cc1,0,9.3*,0,-4,-2,4,0,1
COCC(=O)N1C[C@H]2[C@@H](c3ccccc31)[C@@H](CO)N2C(=O)Nc1ccccc1F,0,·,-1,-2,·,·,·,·
CO[C@H]1CN(C)C(=O)c2ccc(NC(=O)c3ccccc3)cc2OC[C@@H](C)NC[C@@H]1C,0,·,-3,2,·,·,·,·
C[C@H]1CN([C@@H](C)CO)C(=O)c2cc(NC(=O)C3CC3)ccc2O[C@H]1CN(C)Cc1ccc(C(=O)O)cc1,-1,·,-3,2,·,·,·,·
CSc1ccccc1OCc1cc(C(=O)N2CCCC2c2nonc2C)no1 (stereo not drawn),-1,5,-1,11,29,55,·,·
CCc1ccccc1NC(=O)C1CCC(=O)N(c2ccc(OC)cc2)C1c1ccc(OC)cc1 (stereo not drawn),·,9.6*,·,·,·,·,-1,0
O=S(=O)(NCC[C@H]1CC[C@H](NS(=O)(=O)c2cccc(Cl)c2)[C@@H](CO)O1)c1cccc(F)c1,0,·,2,4,·,·,·,·
CC(C)CC1NC(=O)N(CC(=O)Nc2cccc(Br)c2)C1=O (stereo not drawn),0,9.6*,1,-2,-5,6,1,1
Cc1ccc(-n2c(C)csc2=N)cc1,·,8.7*,·,35,·,59,8,19*
CC1=CC2=NC(=O)/C(=C\c3cc(C)n(-c4cccc(Cl)c4)c3C)C(=N)N2O1,0,9.1*,9,·,-3,2,-4,2
COc1ccc2c3c(n(C)c2c1)[C@H](CO)N(C(=O)NC(C)C)CC31CN(CC2CC2)C1,0,·,3,·,·,·,·,·
